Consider 40 compounds from PubChem BioAssay (EPA / NIEHS).

Inconclusive results are not listed. The source made the active and inactive calls. How the source made its calls: active means hit-call score of the fitted dose curve at least 0.9, where 1 is the maximum; inconclusive means response in the unintended direction; inactive means score below 0.9.

The AC50 is the concentration at which the activity in the assay is half-maximal.

Read-out in the assay: alkyl and aryl transferase (GSTA2), GSTA2 (gene 2939)
The assay can be described thus: CLD_GSTA2_48hr: CellzDirect (CLD) Gene Expression Assay for alkyl and aryl transferase (GSTA2) at 48 hours (AID 2283708). Here is the method: CLD_48hr is a cell-based, multiplexed-readout assay that uses hepatocyte, a human liver primary cell, with measurements taken at 48 hours after chemical dosing in a 96-well plate.CLD_GSTA2_48hr is one of 16 assay component(s) measured or calculated from the CLD_48hr assay. It is designed to make measurements of mRNA induction, a form of inducible reporter, as detected with chemiluminescence signals by Quantitative Nuclease Protection Assay (qNPA) technology.Data from the assay component CLD_GSTA2_48hr was analyzed at the endpoint, CLD_GSTA2_48hr, in the positive analysis fitting direction relative to DMSO as the negative control and baseline of activity. Using a type of inducible reporter, gain-of-signal activity can be used to understand changes in the reporter gene as they relate to the gene GSTA2. Furthermore, this assay endpoint can be referred to as a primary readout. To generalize the intended target to other relatable targets, this assay endpoint is annotated to the transferase intended target family, where subfamily is alkyl and aryl transferase.
Human hepatocyte cultures were treated daily for two consecutive days with fresh dosing solutions containing appropriate concentrations of the 320 ToxCast chemicals (chemical identities were blinded to CellzDirect and other ToxCast collaborators), vehicle control (0.2% DMSO), and positive control inducers as summarized in Table 1. […] These replicate data, coupled with internal replicates designed within the blinded ToxCast chemical library, provided additional data to evaluate interindividual differences between hepatocyte preparations and their potential impact on chemical profiles.Cell morphology and integrity were evaluated using phase-contrast microscopy as an indicator of hepatocyte cell health (Tyson & Green, 1987). Cultures for each treatment group (i.e., media, vehicle [0.2% DMSO], positive control inducers [multiple concentrations], and the ToxCast chemicals [multiple concentrations]) were observed and cell morphology was assessed relative to vehicle control cultures at each harvest time point (0, 6, 24, or 48 h). […] Images were evaluated at the conclusion of the study to assess changes in cell integrity and account for the effects of chemical exposure on uncharacteristic changes in concentration-dependent gene expression profiles. The results from these determinations of apparent cytotoxicity were annotated (yes/no) alongside the corresponding qNPA data for reference.At the conclusion of each treatment period, hepatocyte cultures (96-well) were washed with 1 volume of HBSS, lysed by addition of 25 ul ArrayPlate lysis buffer (HTG, Tucson, AZ), and 70 ul/well of Denaturation Oil, denatured by incubation at 95C for 10 min, and frozen at approximately -70C until analysis by nuclease protection assay (qNPA) (Roberts et al., 2007). For qNPA analysis, cell lysates were thawed at 50C for approximately 30 min, qNPA probes were added, and samples were incubated at 95C for 10 min to begin the detection process by denaturing the target RNA, dissociating the duplexes and secondary structure hybridization. At the conclusion of the hybridization period, S1 nuclease reagent was added to each sample to digest all nonprotected nucleotides at 50C for 60-90 min. At the conclusion of the S1 nuclease digestions, all reactions were stopped by transfer of all the samples to fresh plates containing stop solution and incubated at 95C for 15 min to deactivate the enzyme, dissociate the mRNA/ DNA probe heterodimers, and hydrolyze the resulting single stranded mRNA, leaving a stoichiometric amount of single-stranded DNA nuclease protection probe, unmodified in sequence, as the only intact oligonucleotide left in the sample. Neutralization solution was subsequently applied to cooled (room temperature) plates, and samples were transferred to ArrayPlates for overnight incubations at 50Cto allow probes to be captured onto programmed locations on the ArrayPlates. […]
As for `CC1(C)C(C=C(Cl)Cl)C1C(=O)OC(C#N)c1ccc(F)c(Oc2ccccc2)c1` (stereo not given), the compound was classed as inactive.

For `CCN(CC)C(=O)SCc1ccc(Cl)cc1`, the compound was classed as inactive.

On to `ClC1C(Cl)C(Cl)C(Cl)C(Cl)C1Cl` (stereo not given), for which the call was inactive.

For the compound `Clc1ccccc1-c1nnc(-c2ccccc2Cl)nn1`, the compound was classed as inactive.

Turning to `CNC(=O)/C=C(\C)OP(=O)(OC)OC`, the compound was called inactive.

Consider `CC(C)N(C(=O)COc1nnc(C(F)(F)F)s1)c1ccc(F)cc1`, for which the call was inactive.

Regarding `CC(C)(C)C(O)C(Oc1ccc(Cl)cc1)n1cncn1` (stereo not given), the result was inactive.

For the compound `[2H]C1([2H])[n+]2ccccc2-c2cccc[n+]2C1([2H])[2H]`, the result was inactive.

For `O=[N+]([O-])/N=C1\NCCN1Cc1ccc(Cl)nc1`, the compound was classed as inactive.

As to `Cc1[nH]c(=O)n(C(C)(C)C)c(=O)c1Cl`, the call was inactive.

In the case of `CC(C)OC(=O)Nc1cccc(Cl)c1`, the result was inactive.

With `COC(=O)c1ccccc1S(=O)(=O)NC(=O)N(C)c1nc(C)nc(OC)n1`, the compound was classed as inactive.

Turning to `O=C(O)C(F)(F)C(F)(F)C(F)(F)C(F)(F)C(F)(F)C(F)(F)C(F)(F)F`, the result was inactive.

With `CCC(C)Nc1c([N+](=O)[O-])cc(C(C)(C)C)cc1[N+](=O)[O-]` (stereo not given), the concentration at half-maximal activity (AC50) was 4.11 µM (active).

On to `CCCN(CCC)c1c([N+](=O)[O-])cc(C(F)(F)F)cc1[N+](=O)[O-]`, for which the compound was called inactive.

On to `CCOC1Oc2ccc(OS(C)(=O)=O)cc2C1(C)C` (stereo not given), for which the call was inactive.

Regarding `CC1(c2ccc(Oc3ccccc3)cc2)OC(=O)N(Nc2ccccc2)C1=O` (stereo not given), the compound was classed as inactive.

For `C#CCN1C(=O)COc2cc(F)c(N3C(=O)C4=C(CCCC4)C3=O)cc21`, the compound was called inactive.

`CN1CSC(=S)N(C)C1`: the call was inactive.

Consider `COP(=O)(OC)OC=C(Cl)Cl`, for which the result was inactive.

For `CNC(=O)Oc1cccc(N=CN(C)C)c1`, the call was inactive.

On to `O=[N+]([O-])c1c(Cl)c(Cl)c(Cl)c(Cl)c1Cl`, for which the call was inactive.

As to `O=C(Nc1ccccc1)Nc1cnns1`, the call was inactive.

With `CCC(C)(C)C(=O)OC1=C(c2ccc(Cl)cc2Cl)C(=O)OC12CCCCC2`, the call was inactive.

With `CCOc1nc(NC)nc(NC(=O)NS(=O)(=O)c2ccccc2C(=O)OC)n1`, the compound was called inactive.

With `CC[C@H](C)[C@H]1O[C@]2(C=C[C@@H]1C)C[C@@H]1C[C@@H](C/C=C(\C)[C@@H](O[C@H]3C[C@H](OC)[C@@H](O[C@H]4C[C@H](OC)[C@@H](O)[C@H](C)O4)[C@H](C)O3)[C@@H](C)/C=C/C=C3\CO[C@@H]4[C@H](O)C(C)=C[C@@H](C(=O)O1)[C@]34O)O2` (tested in a mixture with another compound), the compound was classed as inactive.

With `N#Cc1c(Cl)c(Cl)c(Cl)c(C#N)c1Cl`, the outcome was inactive.

In the case of `Oc1ccc(Cl)cc1Cc1ccccc1`, the compound was called inactive.

Consider `COC(=O)c1ccccc1CS(=O)(=O)NC(=O)Nc1nc(OC)cc(OC)n1`, for which the call was inactive.

For `CCOCN(C(=O)CCl)c1c(C)cccc1CC`, the concentration at half-maximal activity (AC50) is 20 µM (active).

Turning to `O=C1c2ccccc2C(=O)N1SC(Cl)(Cl)Cl`, the compound was called inactive.

On to `COc1cc(OC)nc(NC(=O)NS(=O)(=O)c2cc(NC=O)ccc2C(=O)N(C)C)n1`, for which the compound was called inactive.

In the case of `C[C@H]1[C@H](c2ccc(Cl)cc2)SC(=O)N1C(=O)NC1CCCCC1`, the concentration at half-maximal activity (AC50) was 34.4 µM (active).

In the case of `OCCOc1ccccc1`, the compound was called inactive.

As for `CCC(C)(NC(=O)c1cc(Cl)c(C)c(Cl)c1)C(=O)CCl` (stereo not given), the compound was classed as inactive.

As for `N#CN`, the compound was classed as inactive.

For `CCCN(CCOc1c(Cl)cc(Cl)cc1Cl)C(=O)n1ccnc1`, the compound was called inactive.

With `Oc1cc(Cl)ccc1Oc1ccc(Cl)cc1Cl`, the result was inactive.

`CCS(=O)(=O)c1cccnc1S(=O)(=O)NC(=O)Nc1nc(OC)cc(OC)n1`: the compound was classed as inactive.

With `COC(=O)c1ccccc1S(=O)(=O)NC(=O)Nc1nc(C)nc(OC)n1`, the outcome was inactive.
